In PubChem BioAssay (EPA / NIEHS):
Active and inactive are the calls of the source. Rule for the calls: active = hit-call score of the fitted dose curve at least 0.9, where 1 is the maximum; inactive = score below 0.9.

experiment: APR_HepG2_p53Act_1hr: Apredica 1-hour HepG2 Assay for p53 Activation (AID 2282671); settings: high-content imaging, actives raise or lower the signal
Procedure: APR_HepG2_1hr is a cell-based, multiplexed-readout assay that uses HepG2, a human liver cell line, with measurements taken at 1 hour after chemical dosing in a 384-well plate.APR_HepG2_p53Act_1hr is one of 10 assay component(s) measured or calculated from the APR_HepG2_1hr assay. It is designed to make measurements of dna content, a form of viability reporter, as detected with fluorescence intensity signals by HCS Fluorescent Imaging technology.Data from the assay component APR_HepG2_p53Act_1hr was analyzed into 1 assay endpoint. This assay endpoint, APR_HepG2_p53Act_1hr, was analyzed with bidirectional fitting relative to DMSO as the negative control and baseline of activity. Using a type of viability reporter, measures of protein for gain or loss-of-signal activity can be used to understand the signaling at the pathway-level as they relate to the gene TP53. Furthermore, this assay endpoint can be referred to as a primary readout, because this assay has produced multiple assay endpoints where this one serves a signaling function. To generalize the intended target to other relatable targets, this assay endpoint is annotated to the dna binding intended target family, where the subfamily is tumor suppressor.
Cells were treated with dimethyl sulfoxide (DMSO) as a solvent control at a final concentration of 0.5% v/v or with compounds in DMSO with a resulting final DMSO concentration of 0.5% v/v. Compound treatment was done at concentrations of 0.39, 0.78, 1.56, 3.12, 6.24, 12.5, 25, 50, 100, and 200 uM in duplicate on each plate. Cells were treated with compounds for 1, 24, or 72 hr. Carbonyl […] m-chloro-phenylhydrazone (CCCP) and taxol were used as positive controls for mitochondrial function and cytoskeletal stability, respectively; DMSO served as the negative control for this experiment. Cells were fixed by the direct addition of 50 uL formaldehyde in Hank's Balanced Salt Solution (HBSS) to a final concentration of 3.7%. After incubation in the fixation medium for 30 min at room temperature (293-298 K), cells were rinsed twice with HBSS and treated with cell permeabilization buffer (16 uL of 0.5% Triton X-100) for 10 min at room temperature (293-298 K) before labeling. For mitochondrial membrane potential and mitochondrial measurements, pre-fixed cells were incubated with 50 uL of MitoTracker Red CMXRos (Invitrogen) at a concentration of 250 nM for 30 min before fixation. In the remaining cases, post-fixed cells were labeled by incubation with a multiplexed mixture of primary antibodies in HBSS for 60 min at room temperature (293-298 K) to detect immunoreactivity of c-Jun (1:500), phospho-histone H3 (1:100), phospho-histone H2A.x (1:200), p53 (1:400), alpha-tubulin (1:200) and Hoechst 33342 (2 ug/mL). Cells were labeled for multiplexed imaging on two separate plates: a) Hoechst 33342, MitoTracker Red, phospho-histone H3, and alpha-tubulin, and b) Hoechst 33342, phospho-histone H2A.x, and c-Jun. A final rinse with HBSS (50 uL) was performed before analysis. The primary and secondary antibodies for the proteins were phospho-histone H3 (rabbit anti-phospho-histone H3 and FITC-donkey anti-rabbit IgG), phospho-histone H2A.x (mouse anti-phospho-histone H2A.x and FITC-donkey anti-mouse IgG), c-Jun (rabbit anti-phospho-c-Jun and Cy3-donkey anti-rabbit IgG), p53 (sheep anti-p53 and Cy5-donkey anti-sheep IgG), alpha-tubulin (mouse anti-alpha-tubulin and Cy5-donkey anti-mouse IgG). These antibodies are available as the CellCiphr HepG2 assay kit (Millipore).Digital images of each well were captured using a Cellomics ArrayScan VTI (Thermo Scientific Cellomics) (0.8 NA objective, 0.63x optical coupler, and XF-93 filter set) at 20x magnification. The images were acquired using the autofocus feature of the ArrayScan instrument, which entails the following steps. First, the camera focuses on channel 1 (Hoechst 33342), where nuclei are identified. Second, a Z offset of 1 um is used for capturing mitochondria (MitoTracker Red). […]

Structure (SMILES) | outcome
CCCOC(=O)c1ccc(C(=O)OCCC)nc1 | inactive
COC(=O)c1c(Cl)nn(C)c1S(=O)(=O)NC(=O)Nc1nc(OC)cc(OC)n1 | inactive
Cc1nn(C)c(Oc2ccccc2)c1C=NOCc1ccc(C(=O)OC(C)(C)C)cc1 | inactive
CCC(O)=C1C(=O)CC(C(=O)O)CC1=O (stereo not given) | inactive
CC(C)(C)[C@@H](O)[C@@H](Cc1ccc(Cl)cc1)n1cncn1 | inactive
COC(=O)c1ccc(CNS(C)(=O)=O)cc1S(=O)(=O)NC(=O)Nc1nc(OC)cc(OC)n1 | inactive
CCC(C)OC(=O)N1CCCCC1CCO (stereo not given) | inactive
CCOC(=O)COc1cc(-n2ncc(C(F)(F)F)c(C)c2=O)c(F)cc1Cl | inactive
CCSC(=O)N(CC(C)C)CC(C)C | inactive
CCCOC(=O)NCCCN(C)C | inactive
C#CCOC(=O)[C@@H](C)Oc1ccc(Oc2ncc(Cl)cc2F)cc1 | inactive
Oc1ccc(C(c2ccc(O)cc2)C(Cl)(Cl)Cl)cc1 | inactive
COC(=O)CSc1cc(N=c2sc(=O)n3n2CCCC3)c(F)cc1Cl | inactive
COC(=O)c1ccccc1S(=O)(=O)NC(=O)Nc1nc(OC(F)F)cc(OC(F)F)n1 | inactive
CCOC(=O)[C@H](C)Oc1ccc(Oc2nc3ccc(Cl)cc3o2)cc1 | inactive
OB(O)O | inactive
CSC(=O)c1cccc2nnsc12 | inactive
CN(C)C(=O)Nc1ccc(Cl)c(Cl)c1 | inactive
COC(=O)c1ccccc1C(=O)O | inactive
COC(=O)c1ccc(I)cc1S(=O)(=O)NC(=O)Nc1nc(C)nc(OC)n1 | inactive

Structure (SMILES) | outcome
c1ccc(Nc2ccccc2)cc1 | inactive
CCN(Cc1c(F)cccc1Cl)c1c([N+](=O)[O-])cc(C(F)(F)F)cc1[N+](=O)[O-] | inactive
CC1(C)C(C=C(Cl)Cl)C1C(=O)OCc1cccc(Oc2ccccc2)c1 (stereo not given) | inactive
O=C(O)C1(C(=O)Nc2ccc(Cl)cc2Cl)CC1 | inactive
CCCN(CCC)C(=O)SCC | inactive
COCCO | inactive
CCCCOC(=O)[C@@H](C)Oc1ccc(Oc2ccc(C(F)(F)F)cn2)cc1 | inactive
CCCCC(CC)COC(=O)c1ccccc1C(=O)O (stereo not given) | inactive
CCOC(=O)NCCOc1ccc(Oc2ccccc2)cc1 | inactive
COC(=O)c1cccc(C)c1S(=O)(=O)NC(=O)Nc1nc(OCC(F)(F)F)nc(N(C)C)n1 | inactive
CCNc1nc(N)nc(Cl)n1 | inactive
CCCCC(CC)CN1C(=O)C2C3C=CC(C3)C2C1=O (stereo not given) | inactive
O=C(Nc1ccc([N+](=O)[O-])cc1Cl)c1cc(Cl)ccc1O | inactive
CC(C)(c1ccc(O)cc1)c1ccc(O)cc1 | inactive
CCCN(CCC)c1c([N+](=O)[O-])cc(C(F)(F)F)c(N)c1[N+](=O)[O-] | inactive
COc1nc(C)nc(NC(=O)NS(=O)(=O)c2ccccc2OCCCl)n1 | inactive
CCOC(=O)C(C)Oc1ccc(Oc2nc3ccc(Cl)cc3o2)cc1 (stereo not given) | inactive
CCCCCCC(C)OC(=O)COc1nc(F)c(Cl)c(N)c1Cl (stereo not given) | inactive
C=CCOC(Cn1ccnc1)c1ccc(Cl)cc1Cl (stereo not given) | inactive
CCCCOC(=O)C(C)Oc1ccc(Oc2ccc(C(F)(F)F)cn2)cc1 (stereo not given) | inactive
